Wnt bcat act: activators of Wnt/beta-catenin signaling; activation, % at 9.35 µM; AID 743398; Wnt/beta-catenin reporter cell assay, activator, plate reader; 300,000 tested, 1.2% active; in the data active = activation above about 30%, passing the limit was not always enough; inconclusive = no clear call, values can overlap the other calls;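 also: 0% = neutral control wells and 100% = positive control wells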
EWS-Fli inh: blocks EWS/Fli oncoprotein-driven transcription. A673 NR0B1-luciferase reporter, viability-normalised. inhibition, % at 12.6 µM. 350,000 tested, 0.67% active. AID 651661;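 active = mean inhibition of at least 50% after viability correction, with every replicate also passing that limit; inconclusive = mean reaches 50% but only one of two replicates passes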;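 also: firefly luciferase signal divided by Alamar Blue viability fluorescence both relative to DMSO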
PAX8 inh HTS: inhibitors of PAX8 transcriptional activity in RMG-I cells. RMG-I TPO-luciferase reporter, SteadyGlo, 24 h. inhibition, % at 12.6 µM. 360,000 tested, 1.2% active;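 active = mean replicate inhibition at least 60% with every replicate also reaching 60%; inconclusive = only one of the two criteria is met; inactive = mean below 60% and not all replicates reaching 60%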;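 also: luciferase light reporting Pax8 driven TPO promoter activity; plate controls were median of neutral control wells for no effect and mitoxantrone controls for full effect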
esBAF inh: SWI/SNF esBAF complex inhibition; mouse ES cells, Bmi1-luciferase knock-in reporter, 24 h; 100% = twice the neutral-well signal; reporter increase, % at 12.5 µM; 350,000 tested, 2% active; AID 602393; in the data active = activation above about 40%; inconclusive = no clear call, values can overlap the other calls;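 also: 0% = median of the plate's neutral control wells and 100% = double that signal; a rise in the Bmi1 reporter signal indicates esBAF inhibition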
MITF TRPM1 HTS: activators of MITF-driven TRPM1 promoter activity in SK-MEL-5 cells; 300,000 tested, 0.75% active; activation, % at 12.5 µM; SK-MEL-5 TRPM1-promoter luciferase, 24 h; % of positive control, neutral wells = 0;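 active = mean activation of at least 80% with every replicate also reaching 80%; inconclusive = mean reaches 80% but some replicate falls short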;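 also: 0% = neutral control wells and 100% = parthenolide positive control wells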
MITF TRPM1 inh: inhibitors of MITF-driven TRPM1 promoter in melanoma cells; SK-MEL-5 TRPM1 promoter luciferase, 24 h; inhibition, % at 12.5 µM; 330,000 tested, 0.83% active; AID 488899;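 active = mean inhibition across replicates of 60% or more, whatever share of single replicates reaches that level; inconclusive = some that reach 60%, reason not given; inactive = mean inhibition across replicates below 60%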
Active calls of the source: *; ? = inconclusive; . = not tested or not shown. A selection: hits, their analogues and other compounds. The true share with any hit is near 4%.

SMILES	Wnt bcat act	EWS-Fli inh	PAX8 inh HTS	esBAF inh	MITF TRPM1 HTS	MITF TRPM1 inh
COc1cccc(-c2cn(CC[C@H]3CC[C@@H](NC(C)=O)[C@@H](CO)O3)nn2)c1	.	-2	18	-2	.	.
CCC(C)NC(=O)Cc1c(C)c2cc3c(cc2oc1=O)OC(C)(C)CC3 (stereo not drawn)	13	-61	-50	67*	63	-60
Cn1c(/C=C/c2ccc([N+](=O)[O-])o2)nc2ccccc2c1=O	.	.	.	-80	-84	85*
CCOc1ccc(C2C(C(=O)c3ccco3)=C(O)C(=O)N2Cc2cccnc2)cc1 (stereo not drawn)	35*	.	-28	5	.	-4
COCc1cc(=O)[nH]c2cc(NC(=O)C3CC3)c(C)cc12	50*	.	-3	.	-17	20
Cn1c(C=O)c(C#CC(C)(C)O)c2ccccc21	-8	2	74*	4	-19	18
O=C(C[C@H]1CC[C@H]2[C@@H](COC[C@@H](O)CN2S(=O)(=O)c2cccc(F)c2)O1)Nc1ccc(-c2ccccc2)cc1	.	-50	-23	4	.	.
C[C@@H]1CN([C@@H](C)CO)S(=O)(=O)c2ccc(-c3cccc(C#N)c3)cc2O[C@H]1CN(C)Cc1ccccn1	.	29	18	0	.	.
Cc1csc(NC(=O)Cc2c[nH]c3ccccc23)n1	.	.	.	61*	93*	-91
COc1ccc(C(CC(=O)c2ccc(O)cc2)S(=O)(=O)c2ccc(C)cc2)cc1 (stereo not drawn)	20	-57	.	33	86*	-85
COc1cccc(/C(O)=C2/C(=O)C(=O)N(CCN(C)C)C2c2ccccn2)c1 (stereo not drawn)	.	.	.	14	8	-5
CC(=O)N(C)C[C@H]1Oc2ncc(C#CC(C)(C)O)cc2C(=O)N([C@@H](C)CO)C[C@H]1C	.	-22	.	-7	.	.
Clc1ccc2oc(-c3ccccn3)nc2c1	.	.	.	.	19	-13
COc1ccc(-c2nc3c(c(SCC(=O)Nc4cccc(O)c4)n2)Cc2c(CO)cnc(C)c2O3)cc1	1	.	88*	-2	-7	7
C[C@@H](O)C#Cc1ccc([C@H]2[C@@H](CO)N3CCCCN(S(=O)(=O)c4ccccc4)C[C@H]23)cc1	.	3	-11	.	.	.
Clc1ccccc1Cn1nnc(-c2ccccc2)n1	4	-52	-61	.	39	-37
Cn1ccc(NC(=O)c2ccc(Cl)cc2)n1	18	-74	-41	26	50	-53
COc1ccccc1-c1ccc2c(c1)[C@H]1[C@H](CCN1C(=O)C1CCCCC1)[C@@H](CO)N2	.	9	90*	4	.	.
COC(=O)[C@H]1[C@H](CO)[C@H]2Cn3c(ccc(-c4ccccc4)c3=O)[C@H]2N1CCc1ccccc1	.	-2	4	-5	.	.
COCCNC(=S)N/N=C/c1ccccc1C(=O)O	-1	.	8	-6	-8	11
COc1cc(/C=N/NC(=O)c2ccncc2)ccc1OCC(=O)Nc1ccccc1	17	-22	-175	28	99*	-98
COc1ccc(NC(=O)C(=O)NCC2CCCN2S(=O)(=O)c2cc(C)ccc2C)cc1 (stereo not drawn)	-10	57*	34	-30	-31	31
CC(C)COCc1ccc(O)c2ncccc12	-1	20	72*	.	-60	63*
CCOC(=O)c1c(SCCN2CCCCC2)n(-c2ccccc2)c(=S)n(-c2ccccc2)c1=O	-4	79*	-14	.	-99	99*
C=CCn1c(C)cc(-c2csc(NC(=O)C3=COCCO3)n2)c1C	-14	-44	-38	.	120*	-118
SMILES	Wnt bcat act	EWS-Fli inh	PAX8 inh HTS	esBAF inh	MITF TRPM1 HTS	MITF TRPM1 inh
O=S(=O)(N[C@H]1CC[C@@H](CCn2cc(-c3ccccc3F)nn2)O[C@H]1CO)c1ccc(F)cc1	.	.	1	.	.	.
COc1ccc(S(=O)(=O)Nc2ccc3c(c2)CC(=O)N([C@H](C)CO)C[C@H](C)[C@H](CN(C)Cc2ccncc2)O3)cc1	.	-6	10	4	.	.
Nc1ccc2nc(-c3cc(Cl)c(N)c(Cl)c3)[nH]c2c1	43*	.	-18	48*	51	-50
CC(C)c1ccc(-c2nc3ccccc3s2)cc1	-21	89*	88*	.	-93	92*
C[C@@H]1CN([C@H](C)CO)C(=O)c2cc(NS(=O)(=O)c3ccc(Cl)cc3)ccc2O[C@@H](C)CCCCO[C@@H]1CN(C)C(=O)C1CCCCC1	.	5	64*	5	.	.
N/C(=N\NC(=O)Nc1ccc(Cl)cc1)c1ccccn1	26	-54	-80	47*	49	-43
CN(C)c1ccc(/C=C/c2c([N+](=O)[O-])c(=O)n(C)c(=O)n2C)cc1	2	-11	19	19	-8	7
CC(C)C(NC(=O)OCc1ccccc1)C(=O)OCC(=O)N1CCCCC1 (stereo not drawn)	.	.	.	72*	.	-50
COc1ccccc1NC(=O)C(=O)c1cn(CC(=O)N2CCOCC2)c2ccccc12	20	-62	-103	?	?	-74
CCCNc1ccc(C(=O)OCC)cc1[N+](=O)[O-]	8	2	-144	52*	77	-73
COCCNC(=O)c1ccc2c3n(nc2c1)-c1ccc(C)cc1CO3	43*	-128	-155	80*	?	-76
N/C(=N\OC(=O)c1cccc2ccccc12)c1cccc([N+](=O)[O-])c1	0	.	.	10	43	-46
O=C1C(C=NCCN2CCOCC2)=C(O)c2ccccc21	34*	.	-24	51*	35	-38
O=C(c1cc2cc(Br)ccc2o1)N1CCCCC1	16	-62	-175	49*	30	-29
COC(=O)c1cccc(NC(=O)c2cccc(OC)c2)c1	28	.	-144	61*	53	-49
COc1cccc(C#Cc2ccc([C@@H]3[C@H](CO)N4C(=O)CN(C(=O)C5CC5)C[C@@H]34)cc2)c1	.	11	18	.	.	.
Cc1ccc(-c2cc(N)n3nc(-c4ccc(C)cc4)cc3n2)cc1	-2	.	.	-1	12	-12
O=C(C[C@@H]1CC[C@@H]2[C@H](COC[C@H](O)CN2Cc2ccc(Oc3ccccc3)cc2)O1)N1CCN(c2ccccc2)CC1	.	7	62*	-10	.	.
COc1ccc(CN(C)C[C@H]2OCCCC[C@@H](C)Oc3ccc(NS(=O)(=O)c4c(C)noc4C)cc3C(=O)N([C@@H](C)CO)C[C@H]2C)cc1	.	3	-9	2	.	.
Cn1cc(CNCc2cn[nH]c2-c2ccc(F)cc2)c(-c2ccc3c(c2)OCCO3)n1	37*	10	2	.	-1	9
COCC(=O)N1C[C@@H](C)[C@H](OC)CN(C)C(=O)c2ccc(NS(C)(=O)=O)cc2OC[C@@H]1C	.	-2	-6	1	.	.
O=C(O)c1cccc(NC(=S)NC(=O)c2ccc(-c3ccccc3)cc2)c1	12	-49	-158	.	-1	-6
C[C@H]1CN([C@@H](C)CO)C(=O)c2cc(NC(=O)c3ccncc3)ccc2O[C@@H]1CN(C)S(=O)(=O)c1ccc(Cl)cc1	.	-1	-22	-1	.	.
CCCOc1ccc(NC(=O)c2cc3cc(C)ccc3[nH]2)cc1	10	-45	-39	16	16	-21
c1csc(-c2nc(N3CCCCC3)no2)c1	35*	-124	-159	?	81*	-80
SMILES	Wnt bcat act	EWS-Fli inh	PAX8 inh HTS	esBAF inh	MITF TRPM1 HTS	MITF TRPM1 inh
O=C1c2ccccc2NC(c2ccc(-c3ccc(Br)cc3)o2)N1O (stereo not drawn)	-2	16	.	.	-3	5
COc1ccc2[nH]c(=O)c3c(c2c1)OC(C)(C)C=C3	-8	.	-25	-3	.	21
COc1ccc(-c2ccc(C3[C@H]4CNC[C@@H]3N4CC3CCOCC3)cc2)cc1 (stereo partly drawn)	.	5	.	.	.	.
COC(=O)N/N=C\c1ccc(OC/C=C/c2ccccc2)cc1	8	.	-93	.	71	-67
C[C@@H]1CN([C@H](C)CO)C(=O)c2cc(NS(C)(=O)=O)ccc2O[C@H]1CN(C)Cc1ccc(Oc2ccccc2)cc1	.	-1	19	-1	.	.
COC(=O)CSc1nnc([C@H](Cc2ccccc2)NC(=O)OC(C)(C)C)o1	.	.	.	1	7	-3

Compound activity as filed in PubChem.
